The record followed here is article PMC7826789 (International Journal of Molecular Sciences, 2021).

Some test systems named below: HIPK2; HIPK3; HIPK4; HUNK; ICK; IGF1R; INSRR; INSR; IRAK1; IRAK3; IRAK4; ITK.
What all share (conditions): Compound Concentration (nM):1000
The subject of the next assay is T1, HPK1.
T1 construct: gene MAP4K1

A further assay relates to T2, IKK-alpha.
T2 construct: gene CHUK

The subject of a further assay is T3, IKK-beta.
T3 construct: gene IKBKB

The next assay has as its system T4, IKK-epsilon.
T4 construct: gene IKBKE

The subject of assay [1] is JAK1(JH1domain-catalytic).
Assay [2] concerns JAK1(JH2domain-pseudokinase).
For assay [3], the system named is JAK2(JH1domain-catalytic).
Assay [4] deals with JAK3(JH1domain-catalytic).
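Note: KINOMEscan scanMAX binding as percent activity remaining versus control; lower means stronger binding.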

As to `COc1cc(/C=N/Nc2ncnc3[nH]ncc23)ccc1O` [GW578748X], the “Percent Control” value in the assay on HIPK2 stood at 19%; in the assay with HIPK3 it was 16%; with HIPK4, 85%; in the assay with HPK1 it was 80%; in the assay with HUNK, 100%; in the assay on ICK it was 75%. The “Percent Control” value in the assay on IGF1R is on record as 100%; in the assay with IKK-alpha it was 14%; in the assay with IKK-beta it was 33%; in the assay on IKK-epsilon it was 81%; in the assay with INSRR it was 100%; in the assay with INSR, 94%. Besides, the “Percent Control” value in the assay on IRAK1 is 31%; in the assay with IRAK3, 100%; in the assay on IRAK4, 61%; in the assay on ITK it was 100%; in [1] it was 100%; in [2] it was 0.6%. Further, the “Percent Control” value in assay [3] and in assay [4] was 47% in each case.

In the case of `COc1cc2ncnc(Nc3ccc4c(cnn4Cc4ccccc4)c3)c2cc1OC.Cl` [GW282449A], the “Percent Control” value in the assay with HIPK2 is on record as 100%; in the assay with HIPK3, 100%; in the assay on HIPK4, 100%; with HPK1, 100%; with HUNK, 92%; in the assay on ICK it was 100%. Besides, the “Percent Control” value in the assay with IGF1R, with IKK-alpha, with IKK-beta, in the assay on IKK-epsilon, in the assay on INSRR and in the assay on INSR was 100% in each case. Besides, the “Percent Control” value in the assay on IRAK1 was 100%; with IRAK3, 100%; in the assay on IRAK4, 100%; in the assay on ITK, 100%; in assay [1] it was 100%; in assay [2] it was 92%. Further, the “Percent Control” value in assay [3] and in assay [4] was 100% in each case.

`C[C@@H](Oc1cc(-n2cnc3ccc(OC4CCN(C)CC4)cc32)sc1C(N)=O)c1ccccc1Cl` [GSK579289A]: the “Percent Control” value was 81% in the assay with HIPK2; 76% with HIPK3; 15% in the assay with HIPK4; 58% in the assay on HPK1; 73% in the assay with HUNK; 96% in the assay on ICK. Moreover, the “Percent Control” value with IGF1R is 69%; in the assay on IKK-alpha it was 99%; with IKK-beta, 100%; with IKK-epsilon, 76%; in the assay on INSRR, 90%; with INSR, 64%. Further, the “Percent Control” value in the assay with IRAK1 is 73%; in the assay on IRAK3, 83%; in the assay with IRAK4, 94%; in the assay on ITK, 77%; in [1], 100%; in assay [2] it was 75%. Further, the “Percent Control” value is given as 75% in assay [3] and 7.2% in [4].

For `NS(=O)(=O)c1ccc(N/N=C2\C(=O)Nc3ccc(C(=O)NCc4ccncc4)cc32)cc1` [GW300657X], the “Percent Control” value with HIPK2 was 9.9%; in the assay on HIPK3, 12%; with HIPK4, 81%; in the assay with HPK1, 70%; in the assay with HUNK, 86%; in the assay with ICK, 15%. Moreover, the “Percent Control” value was 95% in the assay on IGF1R; 86% with IKK-alpha; 83% with IKK-beta; 42% in the assay with IKK-epsilon; 89% with INSRR; 100% in the assay on INSR. Further, the “Percent Control” value in the assay on IRAK1 is 71%; in the assay on IRAK3 it was 91%; in the assay on IRAK4, 96%; in the assay with ITK, 99%; in assay [1], 88%; in assay [2], 50%. Also, the “Percent Control” value in assay [3] came out at 64%; in assay [4], 37%.

For `CC1=C(C(=O)Nc2ccc3[nH]ncc3c2)C(c2ccc3ccccc3c2)CC(=O)N1` (centres unmarked) [GSK270822A], the “Percent Control” value amounted to 76% in the assay with HIPK2; 79% in the assay with HIPK3; 100% in the assay with HIPK4; 87% in the assay with HPK1; 91% in the assay on HUNK; 84% in the assay with ICK. The “Percent Control” value in the assay on IGF1R worked out at 85%; with IKK-alpha, 69%; with IKK-beta it was 72%; with IKK-epsilon, 87%; in the assay on INSRR it was 100%; with INSR, 100%. The “Percent Control” value in the assay on IRAK1 is 72%; in the assay on IRAK3 it was 67%; in the assay on IRAK4 it was 100%; in the assay with ITK it was 75%; in assay [1], 82%; in [2], 90%. Moreover, the “Percent Control” value in assay [3] is given as 9.6%; in assay [4] it was 3.4%.

For `Cl.O=C(O[C@H]1CN[C@H](C#Cc2cc3ncnc(Nc4ccc5c(cnn5Cc5ccccc5)c4)c3s2)C1)N1CCOCC1` [GSK200398A], the “Percent Control” value is listed as 77% with HIPK2; 92% in the assay with HIPK3; 92% in the assay on HIPK4; 100% with HPK1; 100% in the assay with HUNK; 96% in the assay with ICK. For the same compound, the “Percent Control” value in the assay with IGF1R was 97%; in the assay on IKK-alpha, 100%; in the assay with IKK-beta, 100%; in the assay on IKK-epsilon it was 100%; in the assay with INSRR, 100%; in the assay on INSR, 77%. For the same compound, the “Percent Control” value is 100% with IRAK1; 77% with IRAK3; 96% in the assay with IRAK4; 100% in the assay with ITK; 96% in assay [1]; 91% in [2]. Moreover, the “Percent Control” value is on record as 99% in [3] and 90% in assay [4].

For the compound `CN(C)CCNC(=O)Nc1ccc(N(C)c2ccnc(Nc3ccc(CS(C)(=O)=O)cc3)n2)cc1.Cl` [GW830900A], the “Percent Control” value in the assay with HIPK2 worked out at 94%; in the assay with HIPK3, 81%; in the assay with HIPK4, 85%; in the assay on HPK1, 30%; in the assay with HUNK it was 55%; in the assay with ICK, 70%. Besides, the “Percent Control” value is reported as 100% in the assay with IGF1R; 100% in the assay on IKK-alpha; 97% in the assay with IKK-beta; 100% in the assay with IKK-epsilon; 99% in the assay on INSRR; 75% in the assay on INSR. For the same compound, the “Percent Control” value is 59% with IRAK1; 31% with IRAK3; 80% in the assay with IRAK4; 83% with ITK; 100% in assay [1]; 33% in [2]. Besides, the figures for the “Percent Control” value in [3] and in [4] were 30% and 40%, respectively.

Consider `Cl.O=C(Nc1ccc(Oc2ccc3[nH]c(NC(=O)c4ccco4)nc3c2)cc1)Nc1cc(C(F)(F)F)ccc1F` [GW683134A], for which the “Percent Control” value was 100% with HIPK2; 100% in the assay on HIPK3; 16% in the assay on HIPK4; 44% in the assay on HPK1; 63% in the assay on HUNK; 100% with ICK. The “Percent Control” value is 100% in the assay on IGF1R; 24% with IKK-alpha; 88% in the assay with IKK-beta; 100% in the assay on IKK-epsilon; 100% with INSRR; 88% in the assay with INSR. The “Percent Control” value is 91% with IRAK1; 100% in the assay on IRAK3; 89% in the assay with IRAK4; 97% in the assay on ITK; 100% in [1]; 90% in assay [2]. Also, the figures for the “Percent Control” value in assay [3] and in assay [4] were 94% and 87%, respectively.

Turning to `O=C(Nc1n[nH]c2nc(-c3ccc(O)cc3)c(Br)cc12)C1CC1` [SB-725317], the “Percent Control” value in the assay with HIPK2 worked out at 36%; in the assay with HIPK3, 30%; with HIPK4, 100%; with HPK1 it was 86%; with HUNK it was 100%; with ICK it was 1%. Also, the “Percent Control” value worked out at 100% in the assay on IGF1R; 100% with IKK-alpha; 100% in the assay on IKK-beta; 84% with IKK-epsilon; 100% in the assay on INSRR; 100% in the assay with INSR. Further, the “Percent Control” value was 56% in the assay on IRAK1; 100% in the assay with IRAK3; 89% in the assay with IRAK4; 100% with ITK; 60% in assay [1]; 63% in assay [2]. In addition, the “Percent Control” value in assay [3] was 24%; in assay [4] it was 6.9%.

For the compound `COc1cc(N2CCN(C(C)C)CC2)ccc1Nc1nc(Nc2ccc(F)cc2C(=O)NC[C@@H](O)CO)c2cc[nH]c2n1` [GSK1392956A], the “Percent Control” value in the assay with HIPK2 came to 23%; in the assay with HIPK3, 44%; with HIPK4, 1.4%; in the assay with HPK1, 86%; with HUNK it was 83%; with ICK, 100%. In addition, the “Percent Control” value in the assay with IGF1R is given as 9.8%; with IKK-alpha, 100%; in the assay with IKK-beta, 97%; with IKK-epsilon it was 78%; with INSRR, 1.4%; in the assay with INSR, 1.1%. Further, the “Percent Control” value with IRAK1 was 90%; in the assay with IRAK3, 86%; in the assay with IRAK4, 89%; with ITK it was 100%; in assay [1], 94%; in assay [2] it was 89%. The “Percent Control” value turned out to be 100% in assay [3] and 88% in assay [4].
